# Source: PubChem BioAssay (NCATS)
# Inconclusive results are not listed. Entries that show only a call come without a potency. Active and inactive are the calls of the source. Calls come from the whole dose curve; as a rule, active = well fitted curve in the direction sought with a large enough effect; inconclusive = small, poorly fitted or top-dose-only effect, or another doubt; inactive = no such curve, though single readings can be large; an effect the other way counts as inactive or inconclusive.
# Tests used:
# [1] = target: Aldehyde dehydrogenase, mitochondrial (Homo sapiens) (UniProt P05091); assay: qHTS for Inhibitors of the Aldehyde Dehydrogenase Family (ALDH2) Primary screen (AID 2061308); note: nearly all actives have a fitted effect of over 55% in size
# [2] = target: Retinaldehyde dehydrogenase 3 (Homo sapiens) (UniProt P47895); assay: qHTS for Inhibitors of the Aldehyde Dehydrogenase Family (ALDH1A3) Primary screen (AID 2061315)
SMILES,Potency [1],Potency [2]
Cc1c(Br)cc(F)c([S+](=O)([O-])N2CCN([S+](=O)([O-])c3ccc4c(c3)OCCO4)CC2)c1F,inactive,inactive
CC(C)(C)N[S+](=O)([O-])c1cccc(-c2nnc(SCc3ccc(C(=O)O)cc3)n2-c2ccc(F)cc2)c1,inactive,inactive
Cc1cc(C)nc(NC(=S)N2CCN(c3ncccn3)CC2)c1,inactive,inactive
Nc1ccccc1OCCn1c(CCNC(=O)C2CCCCC2)nc2ccccc21,inactive,inactive
CC(=O)NC(c1cccs1)c1cc(F)c2cccnc2c1O (stereo unspecified),inactive,inactive
COc1cccc(CC(=O)Nc2nc(-c3ccc4c(c3)CCN4C(=O)c3ccccc3C)c(C)s2)c1,inactive,inactive
Cc1ccccc1-c1csc2ncnc(Sc3nnnn3C)c12,inactive,inactive
C[C@@H]1C[C@@H](O)[C@@]23CO[C@@H](O)[C@@H]2CCC[C@@H]3[C@@]12C[C@@H](c1ccoc1)OC2=O,inactive,inactive
O=C(Nc1nnc(-c2ccco2)o1)c1ccc(C(F)(F)F)cc1,inactive,inactive
Cc1ccc(S(=O)(=O)Nc2cccc3cccnc23)cc1,inactive,inactive
Oc1ccc(CNCc2ccc3c(c2)OCO3)c2cccnc12,inactive,inactive
Cc1cccc(Nc2nc(NCCO)nc(N3CCCC3)n2)c1,inactive,inactive
O=C(OCC#CCSc1nnc(-c2cccc3ccccc23)o1)c1ccc(C(F)(F)F)cc1,inactive,inactive
COc1ccc(Oc2c(Cl)cnn(-c3cc(C)cc(C)c3)c2=O)cc1,inactive,inactive
Cc1ccc(-c2cc(C(=O)Nc3ccccc3Cl)c3ccccc3n2)cc1C,inactive,inactive
O=C1Nc2ccccc2/C1=C/c1ccc[nH]1,inactive,inactive
COc1ccc(C2=Nn3c(nnc3-c3ccccc3F)SC2)cc1OCC1CC1,inactive,inactive

SMILES,Potency [1],Potency [2]
N#Cc1c(Oc2ccc(F)c(NC(=O)Cc3cccc(C(F)(F)F)c3)c2)ccc2nc(NC(=O)C3CC3)sc12,inactive,inactive
Cc1ccc(NS(=O)(=O)c2cc3c(cc2N(C)C)NC(=O)CC3)cc1C,inactive,inactive
Cc1cc(C)nc(NC(=S)N2CCN(c3nc(C)cnc3C)CC2)c1,inactive,inactive
CC(C)c1cccc2c(-c3ccccc3)cc(-c3ccc(-c4ccc(C(=O)O)cc4)[nH]3)nc12,inactive,inactive
COc1cccc(-c2ccc(-c3nc4ccccc4c(=O)[nH]3)o2)c1,inactive,inactive
Cn1nnnc1Sc1ncnc2scc(-c3ccccc3[N+](=O)[O-])c12,inactive,inactive
Cc1cc2c(s1)c1cnn(Cc3ccc(C)c(F)c3F)c(=O)c1n2C,inactive,inactive
CC(C)(C)N[S+](=O)([O-])c1cccc(-c2nnc(SCC(=O)Nc3ccc(C(=O)O)cc3)n2-c2ccccc2)c1,inactive,inactive
NC(=O)c1ccc(-c2noc(-c3cccc(Cl)c3)n2)cc1,inactive,inactive
Cc1ccc(CNc2ncnc3ccc(-c4ccc(C(=O)N(C)C)o4)cc23)o1,inactive,inactive
CCn1c2cc(C)sc2c2cnn(Cc3ccccc3F)c(=O)c21,inactive,inactive
Cc1ccc(S(=O)(=O)Nc2ccc(C(=O)Nc3nc(-c4ccccc4)cs3)c(Cl)c2)cc1,inactive,inactive
Cc1ccc2oc(NC3=NC4(CCCC4)C4=C(CCCC4=O)N3)nc2c1,inactive,inactive
S=C(NCCCN(Cc1ccc(Cl)c(Cl)c1)c1ccc(Br)cn1)NCCc1cnc[nH]1,inactive,inactive
NC(=O)c1ccc(O)c2ncccc12,inactive,inactive
CC(Nc1nc(-c2ccccc2C(F)(F)F)nc2ccccc12)c1ccc(-c2ccccc2)cc1 (stereo unspecified),inactive,inactive
